# Source: PubChem BioAssay
# Sampled rows, rich in hits. Any-hit rate of the full collection: about 5.9%.
# AHR activator: activates the human aryl hydrocarbon receptor; P35869; AHR-responsive luciferase reporter cells, luminescence; activation, % at 5 µM; 2.5% of 320,000 active; in the data active means activation above about 47%;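 further: 0% = vehicle wells and 100% = reference agonist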
# Target sequence (P35869 whole entry, looked up): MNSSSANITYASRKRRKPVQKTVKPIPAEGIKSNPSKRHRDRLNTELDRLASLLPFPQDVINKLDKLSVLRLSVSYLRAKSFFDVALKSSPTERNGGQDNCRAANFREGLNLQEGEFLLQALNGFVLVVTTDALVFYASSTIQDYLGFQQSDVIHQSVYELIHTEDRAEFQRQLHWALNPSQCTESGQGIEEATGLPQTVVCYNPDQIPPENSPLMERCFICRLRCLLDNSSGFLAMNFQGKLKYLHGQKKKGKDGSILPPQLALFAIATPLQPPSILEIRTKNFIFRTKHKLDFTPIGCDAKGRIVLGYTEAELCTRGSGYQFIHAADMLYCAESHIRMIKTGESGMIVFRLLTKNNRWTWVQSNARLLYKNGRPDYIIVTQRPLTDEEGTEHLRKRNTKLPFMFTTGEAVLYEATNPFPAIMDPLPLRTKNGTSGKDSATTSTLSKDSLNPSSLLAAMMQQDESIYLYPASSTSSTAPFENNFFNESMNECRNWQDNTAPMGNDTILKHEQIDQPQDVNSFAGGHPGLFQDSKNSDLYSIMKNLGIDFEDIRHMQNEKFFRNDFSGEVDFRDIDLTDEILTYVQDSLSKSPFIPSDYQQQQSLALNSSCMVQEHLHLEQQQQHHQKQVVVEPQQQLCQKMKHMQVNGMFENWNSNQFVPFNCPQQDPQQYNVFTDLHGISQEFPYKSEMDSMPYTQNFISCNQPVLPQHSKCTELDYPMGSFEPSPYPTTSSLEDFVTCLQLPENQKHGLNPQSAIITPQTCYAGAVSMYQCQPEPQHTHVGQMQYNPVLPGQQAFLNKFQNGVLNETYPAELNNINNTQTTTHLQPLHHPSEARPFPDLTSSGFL
# GAA850 FXN act: increases GAA850 frataxin promoter reporter activity; HEK293 lucGAA850 FXN promoter luciferase reporter, 24 h; percent of 10 µM SAHA response; activation, % at 6 µM; 0.56% of 360,000 active;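 active means activation above the average of all compounds screened plus 3 SD, cutoff fixed separately per campaign, cut at about 7.5% in these data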;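 further: 0% = DMSO wells and 100% = 10 µM SAHA wells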
# NR0B1 inh: inhibits human nuclear receptor DAX1; P51843; inhibition, % at 6.75 µM; 0.99% of 340,000 active; AID 504766; HEK293 Gal4-DAX1 luciferase reporter, luminescence;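 active means inhibition above the mean over all tested compounds plus 3 SD, cut at about 4.2% in these data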;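 further: 0% = DAX1-transfected cells with DMSO and 100% = empty-vector control cells with DMSO; inhibition shows as a rise in luminescence from relieved DAX1 repression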
# HSP90 refold inh: inhibitors of HSP90 luciferase refolding in rabbit reticulocyte lysate. luciferase refolding luminescence, 3 h. inhibition, % at 5.6 µM. 0.91% of 290,000 active. AID 1789;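 active means inhibition above the screen-wide mean plus 3 SD, computed separately per campaign, cut at about 16% in these data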;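 further: 0% = DMSO wells and 100% = 60 µM geldanamycin wells; inhibitors lower the luminescence because luciferase stays unfolded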
# HSF1 activator: increases HSF-1 driven luciferase reporter signal | NIH3T3-HGL HSF-1 luciferase reporter, MG132, 8 h; 100% = twice DMSO control signal | activation, % at 9 µM | 1.7% of 300,000 active | AID 504408;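 active means mean replicate activation of at least 50% with a set share of replicates each reaching 50%; inconclusive means only one of those two conditions met; inactive means mean below 50% and too few replicates reaching it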;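 further: 0% = median of the neutral control wells and 100% = twice that signal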
# HSF1 inhib: HSF1 inhibition. NIH3T3-HGL HSE-luciferase, MG132-induced, luminescence 8 h; hits give low values. activity change, negative = inhibition, % at 7.5 µM (by protocol). 0.77% of 300,000 active. AID 2098;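 active means more than half of replicate wells show activity change below -50%, luminescence cut by over half; inconclusive means some wells, but at most half, below -50%; inactive means no replicate well below -50%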;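 further: luciferase reports HSF-1 transcriptional activity via heat shock element; 0% = median of DMSO wells and -100% = zero luminescence signal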
# * hit, by the source's call; ? = inconclusive; · = no result given.
SMILES,AHR activator,GAA850 FXN act,NR0B1 inh,HSP90 refold inh,HSF1 activator,HSF1 inhib
O=C(CSc1nnc(-c2cccnc2)o1)Nc1ccc(F)cc1,·,1.7,0.4,·,·,·
COc1cccc(C(=O)CC(=O)C(=O)Nc2cccc([N+](=O)[O-])c2C)c1,1.2,-1.1,1.1,-1.8,-4.8,-3.7
COc1cccc(CN(C)C[C@@H]2OCc3cnnn3CCCC(=O)N([C@@H](C)CO)C[C@H]2C)c1,·,0.1,2.2,·,·,·
COCCCNC(=O)c1cc(C)nn1-c1ccccc1,2.5,-1.0,-0.6,0.8,14.8,-1.3
COC(=O)[C@]1(Cc2ccccc2)N[C@H](CN(C)C(=O)COc2ccccc2)[C@@H]2C(=O)N(Cc3ccccc3)C(=O)[C@@H]21,-0.9,-2.4,-0.1,·,·,·
Cc1cc(C(=O)NN=C(Cc2ccccc2)Cc2ccccc2)c(C)o1,57.7*,5.2,0.1,-2.6,10.4,1.2
CCN1CCCC1CNS(=O)(=O)c1cccc(C(F)(F)F)c1 (stereo not given),1.0,-2.3,-0.5,-7.3,-5.0,-15.7
Cc1cc(C(=O)OCC(=O)NCCc2ccccc2)c(C)o1,-0.8,2.5,5.1*,0.8,4.6,-9.3
Fc1ccc(/C=C\c2nccc3c2[nH]c2ccccc23)cc1,34.5,5.9,-0.5,-0.7,44.1,21.1
COc1ccc(OC)c(S(=O)(=O)Nc2ccccc2O)c1,5.5,-0.1,-0.8,·,90.2*,67.4
CCn1c(/C=C/c2ccccc2C)nc2ccccc2c1=O,16.7,5.6,-2.5,3.5,15.2,10.1
Nc1cc[n+](CC(=O)Nc2ccccc2)cc1,-1.8,0.7,1.0,0.1,56.5*,26.5
COc1ccc(NC(=O)C2CCCN(S(=O)(=O)c3cnc[nH]3)C2)cc1 (stereo not given),1.9,1.9,2.4,0.6,-0.9,-3.1
O=C(CCN=C1NS(=O)(=O)c2ccccc21)OCc1ccccc1,0.9,-3.3,-0.5,·,-7.5,-5.6
Cc1ccc(C2(C(F)(F)F)NC(=O)N3N=C4CCCCCN4C3=C2C#N)cc1 (stereo not given),0.1,-0.6,0.5,-0.5,-19.2,-2.1
COC(=O)Nc1nc2ccc(SC(C)C)cc2[nH]1,25.4,2.3,-0.7,·,·,·
O=c1cc(-c2c(F)c(F)c(F)c(F)c2F)oc2c(F)c(F)c(F)c(F)c12,4.7,·,·,-1.1,-94.8,-94.4*
CCC(C)NC(=O)c1cc2cc3ccc(OC)cc3nc2o1 (stereo not given),-2.1,3.6,0.6,1.8,62.5*,26.5
Brc1ccc(-c2noc(CCc3ccccc3)n2)cc1,1.2,-0.1,4.7*,1.4,34.9,18.7
COc1cc(/C=C2\CCC/C(=C\c3ccc(O)c(OC)c3)C2=O)ccc1O,-1.7,-1.5,-2.7,2.9,113.7*,81.1
CN1CCN(C(=S)Nc2cc([N+](=O)[O-])ccc2Cl)CC1,0.2,-1.9,5.3*,-0.1,·,·
CN1CCN(c2nc3ccccc3nc2NS(=O)(=O)c2ccc(Br)cc2)CC1,16.3,0.5,-0.1,·,·,·
CCOc1ccc2nc(N3C(=O)CNC3=S)sc2c1,1.1,3.0,5.3*,-1.4,62.5*,26.9
CC(O)(c1cccc(F)c1)c1nc(-c2ccc3ccccc3c2)cs1 (stereo not given),·,2.4,·,·,·,·
NC(Cc1ccc(F)cc1)c1csc(Nc2ccc(S(N)(=O)=O)cc2)n1 (stereo not given),·,-1.6,·,·,·,·
SMILES,AHR activator,GAA850 FXN act,NR0B1 inh,HSP90 refold inh,HSF1 activator,HSF1 inhib
Cc1cc(C)c2c(N)c(C(=O)Nc3cccc(C)c3C)sc2n1,67.8*,-1.5,-1.4,1.5,52.4*,13.2
O=C(O)Cc1sc(=O)[nH]c1O,·,1.1,-0.2,·,·,·
N#C/C(=C\c1cccc2ccccc12)c1nn(-c2ccccc2)c(N)c1C#N,55.8*,·,·,1.6,32.6,16.2
CC(=O)c1ccc(S(=O)(=O)N(CC(=O)NC2CC2)Cc2ccc(F)cc2)cc1,·,3.5,0.3,·,·,·
COc1ccc(-c2n[nH]c(C)c2-c2cc(OC)ccc2O)cc1,4.3,-1.4,0.2,7.9,-6.6,-5.3
CCN1CCN(CCNC(=O)CCCCCn2c(=O)[nH]c3cc(C(=O)OC)ccc3c2=O)CC1,-0.9,-1.3,0.5,0.5,-65.3,-54.2*
O=C1c2ccccc2C(=O)N1Cc1ccccn1,-1.3,1.7,-0.2,-2.7,1.4,-7.3
CCOC(=O)c1csc(NC(=O)COc2ccc(Cl)cc2Cl)n1,13.7,3.1,-0.3,1.6,9.5,-5.4
Cc1ccccc1CS(=O)(=O)c1nnc([C@H](CC(C)C)NC(=O)OC(C)(C)C)o1,0.0,-1.5,0.8,2.7,107.4*,74.3
O=C(O)c1cc([N+](=O)[O-])ccc1Nc1ccccc1,0.4,-2.4,4.3*,0.2,-4.7,5.0
COc1ccc(CC(NC(C)=O)C(=O)NC2CCN(c3nnnn3-c3ccccc3)CC2)cc1 (stereo not given),1.1,-1.0,-0.3,1.8,12.0,-1.5
O=C(/C=C/c1ccccc1O)c1ccc(Cl)cc1,66.0*,1.0,-1.1,3.3,?,53.8
COC(c1ccccc1)c1nnc(CCC(=O)N(C)C(C2CC2)C2CC2)o1 (stereo not given),10.5,1.8,5.2*,-2.8,25.8,9.0
Cc1cc(C(=O)NCCc2ccc(Cl)cc2)c2ccccc2n1,4.3,2.6,0.0,-3.3,9.1,16.8
O=C(NC1CC1)c1ccc2sc([C@H]3C[C@H](O)[C@@H](CO)O3)nc2c1,·,3.5,·,·,·,·
O=C(Nc1ccc2c(c1)OCCO2)N1CCN(c2ccccc2)CC1,4.6,1.1,-1.4,-3.8,-59.4,-56.9*
COc1cc(/C(C)=C/c2ccccc2)c2c(c1)oc1ccccc12,13.7,·,·,1.3,-1.0,1.0
c1ccc(CNc2nc3ccccc3n3cnnc23)nc1,50.4*,2.9,-0.6,-3.6,0.4,6.8
COc1c(O)cc(O)c2c(=O)cc(-c3ccccc3)oc12,24.4,5.5,3.9,·,·,·
CCN(c1ccccc1)S(=O)(=O)c1ccc(Cl)c(C(=O)N2CCCC2)c1,-0.1,0.7,-0.9,·,·,·
O=C(NCc1ccco1)c1ccc(-c2ccc(Cl)cc2)o1,23.0,3.5,-0.6,-1.3,25.3,7.6
Cn1ncc(Br)c1C(=O)Nc1cccc(C(F)(F)F)c1,70.6*,3.1,0.5,1.8,-5.6,-4.2
CC(=O)Oc1ccc(OC(C)=O)c(SCCCCCCl)c1,·,-0.8,-1.7,1.4,-95.6,-95.7*
c1cncc(-c2nnc(SCc3nc4ccccc4[nH]3)o2)c1,73.2*,-3.0,-1.9,0.3,-72.3,-67.9*
CC(=O)Nc1cccc2c1C(=O)N(c1ccc(OC(C)=O)cc1)C2=O,10.7,0.2,-0.4,2.1,3.3,-3.5
COc1ccccc1/C=C/C(=O)NC(=S)NC(C)C,67.8*,0.4,0.0,-2.9,11.2,8.9
O=C(N/N=C/C(Br)=C\c1ccccc1)c1cccs1,5.4,3.3,·,-3.7,100.7*,105.2
